# Experimental data published in PubChem BioAssay AID1159580 (chemical genetic matrix, 2015).
# Screen size: about 5,500 compounds; about 2,000 (36%) were called active. About 18% were inconclusive and are not listed. Some of the results follow. Unmarked numbers belong to inactive results. Cut-off read from the data, not from the text of the source: active = normalized growth mostly below about 0.91 (no sharp cut-off); inconclusive = no clear call, values can overlap the other calls; inactive = mostly above about 0.92.
# Assay: chemical genetic growth profiling, strain panel (AID 1159580);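 note: tested at 20 µM; growth read once vehicle control cultures reached saturation at 30 °C; 1 = growth at the plate median or of vehicle wells; lower values mean less growth of the strain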
# Settings: S. cerevisiae deletion strains, growth OD
# [1] = locus YDL101C, strain DUN1, stronger effect = lower value
# [2] = locus YHR030C, strain SLT2, stronger effect = lower value
structure (smiles),measurement,setting,value
COc1ccc(C(=O)c2sc(Nc3ccccc3)nc2-c2ccccc2)cc1,normalized growth,"locus YAL013W, strain DEP1, stronger effect = lower value",0.999
same,normalized growth,"locus YBR229C, strain ROT2, stronger effect = lower value",0.979
same,normalized growth,"locus YCL061C, strain MRC1, stronger effect = lower value",1
same,normalized growth,[1],1
same,normalized growth,"locus YDR150W, strain NUM1, stronger effect = lower value",1.01
same,normalized growth,"locus YEL061C, strain CIN8, stronger effect = lower value",0.96
same,normalized growth,"locus YGR078C, strain PAC10, stronger effect = lower value",0.994
same,normalized growth,[2],0.907
same,normalized growth,"locus YHR087W, strain rtc3, stronger effect = lower value",0.958
same,normalized growth,"locus YJR043C, strain POL32, stronger effect = lower value",0.988
same,normalized growth,"locus YJR075W, strain HOC1, stronger effect = lower value",0.975
same,normalized growth,"locus YKL190W, strain CNB1, stronger effect = lower value",0.997
same,normalized growth,"locus YLR039C, strain RIC1, stronger effect = lower value",0.825
same,normalized growth,"locus YLR058C, strain SHM2 (second series), stronger effect = lower value",1.02
same,normalized growth,"locus YLR085C, strain ARP6, stronger effect = lower value",0.853
same,normalized growth,"locus YLR262C, strain YPT6, stronger effect = lower value",0.993
same,normalized growth,"locus YML094W, strain GIM5, stronger effect = lower value",0.927
same,normalized growth,"locus YMR219W, strain ESC1, stronger effect = lower value",0.976
same,normalized growth,"locus YMR263W, strain SAP30, stronger effect = lower value",0.971
same,normalized growth,"locus YMR307W, strain GAS1, stronger effect = lower value",0.925
same,normalized growth,"locus YNL153C, strain GIM3, stronger effect = lower value",1.03
same,normalized growth,"locus YNL298W, strain CLA4 (second series), stronger effect = lower value",0.953
same,normalized growth,"locus YNL322C, strain KRE1, stronger effect = lower value",0.989
same,normalized growth,"locus YNR030W, strain Alg12, stronger effect = lower value",0.913
same,normalized growth,"locus YOL006C, strain TOP1, stronger effect = lower value",0.893
same,normalized growth,"locus YPL055C, strain LGE1, stronger effect = lower value",0.916
same,normalized growth,"locus YPL241C, strain CIN2, stronger effect = lower value",0.898
same,normalized growth,"locus YPR135W, strain CTF4, stronger effect = lower value",0.857
COc1ccc2c(c1)CCc1sc(NC(=O)c3ccco3)nc1-2,normalized growth,"locus YAR019C, strain CDC15, stronger effect = lower value",0.957
same,normalized growth,"locus YBL105C, strain PKC1, stronger effect = lower value",0.961
same,normalized growth,"locus YBR135W, strain CKS1, stronger effect = lower value",0.953
same,normalized growth,"locus YBR136W, strain MEC1, stronger effect = lower value",0.969
same,normalized growth,"locus YBR160W, strain CDC28, stronger effect = lower value",0.965
same,normalized growth,"locus YDL017W, strain CDC7, stronger effect = lower value",0.971
same,normalized growth,"locus YDL028C, strain MPS1, stronger effect = lower value",0.971
same,normalized growth,[1],0.993
same,normalized growth,"locus YDL108W, strain KIN28, stronger effect = lower value",0.947
same,normalized growth,"locus YDL132W, strain cdc53, stronger effect = lower value",0.97
same,normalized growth,"locus YDL214C, strain PRR2, stronger effect = lower value",0.901
same,normalized growth,"locus YDR052C, strain DBF4, stronger effect = lower value",0.969
same,normalized growth,"locus YDR054C, strain cdc34, stronger effect = lower value",0.955
same,normalized growth,"locus YDR226W, strain ADK1, stronger effect = lower value",0.957
same,normalized growth,"locus YDR477W, strain SNF1, stronger effect = lower value",0.889
same,normalized growth,"locus YER123W, strain YCK3, stronger effect = lower value",0.858
same,normalized growth,"locus YER133W, strain GLC7, stronger effect = lower value",0.872
same,normalized growth,"locus YFL009W, strain cdc4, stronger effect = lower value",0.963
same,normalized growth,"locus YFL029C, strain CAK1, stronger effect = lower value",0.959
same,normalized growth,"locus YFR003C, strain YPI1, stronger effect = lower value",0.964
same,normalized growth,"locus YFR019W, strain FAB1, stronger effect = lower value",0.996
same,normalized growth,"locus YFR028C, strain CDC14, stronger effect = lower value",0.95
same,normalized growth,"locus YGR040W, strain KSS1, stronger effect = lower value",0.872
same,normalized growth,"locus YGR052W, strain FMP48, stronger effect = lower value",0.94
same,normalized growth,"locus YGR092W, strain DBF2, stronger effect = lower value",0.803
same,normalized growth,[2],0.757 (active)
same,normalized growth,"locus YHR079C, strain IRE1, stronger effect = lower value",0.952
same,normalized growth,"locus YHR082C, strain KSP1, stronger effect = lower value",0.918
same,normalized growth,"locus YHR205W, strain SCH9, stronger effect = lower value",0.921
same,normalized growth,"locus YIL147C, strain SLN1, stronger effect = lower value",0.957
same,normalized growth,"locus YJL095W, strain BCK1, stronger effect = lower value",0.895
same,normalized growth,"locus YJL128C, strain PBS2, stronger effect = lower value",0.934
same,normalized growth,"locus YJL157C, strain FAR1, stronger effect = lower value",0.889
same,normalized growth,"locus YJR016C, strain ILV3, stronger effect = lower value",0.961
same,normalized growth,"locus YJR066W, strain TOR1 (second series), stronger effect = lower value",0.872
same,normalized growth,"locus YJR066W, strain TOR1, stronger effect = lower value",0.924
same,normalized growth,"locus YKL048C, strain ELM1, stronger effect = lower value",0.959
same,normalized growth,"locus YKL067W, strain YNK1, stronger effect = lower value",0.92
same,normalized growth,"locus YKL101W, strain HSL1, stronger effect = lower value",0.941
same,normalized growth,"locus YKL193C, strain SDS22, stronger effect = lower value",0.95
same,normalized growth,"locus YKL203C, strain TOR2, stronger effect = lower value",0.951
same,normalized growth,"locus YLR113W, strain HOG1, stronger effect = lower value",0.823 (active)
same,normalized growth,"locus YLR133W, strain CKI1, stronger effect = lower value",0.93
same,normalized growth,"locus YLR403W, strain SFP1, stronger effect = lower value",0.915
same,normalized growth,"locus YML070W, strain DAK1, stronger effect = lower value",0.88
same,normalized growth,"locus YMR001C, strain CDC5, stronger effect = lower value",0.946
same,normalized growth,"locus YMR205C, strain PFK2 (second series), stronger effect = lower value",0.927
same,normalized growth,"locus YMR277W, strain FCP1, stronger effect = lower value",0.954
same,normalized growth,"locus YNL006W, strain LST8, stronger effect = lower value",0.967
same,normalized growth,"locus YNL020C, strain ARK1, stronger effect = lower value",0.928
same,normalized growth,"locus YNL161W, strain CBK1, stronger effect = lower value",0.96
same,normalized growth,"locus YNL183C, strain NPR1, stronger effect = lower value",0.938
same,normalized growth,"locus YNL207W, strain RIO2, stronger effect = lower value",0.96
same,normalized growth,"locus YNL222W, strain SSU72, stronger effect = lower value",0.957
same,normalized growth,"locus YNL307C, strain MCK1 (second series), stronger effect = lower value",0.94
same,normalized growth,"locus YOL078W, strain AVO1, stronger effect = lower value",0.961
same,normalized growth,"locus YOL136C, strain PFK27, stronger effect = lower value",0.882
same,normalized growth,"locus YOR061W, strain CKA2, stronger effect = lower value",0.887
same,normalized growth,"locus YOR119C, strain RIO1, stronger effect = lower value",0.865
same,normalized growth,"locus YOR231W, strain MKK1, stronger effect = lower value",0.932
same,normalized growth,"locus YOR329C, strain SCD5, stronger effect = lower value",0.969
same,normalized growth,"locus YPL031C, strain PHO85, stronger effect = lower value",0.828
same,normalized growth,"locus YPL153C, strain RAD53, stronger effect = lower value",0.845
same,normalized growth,"locus YPL204W, strain HRR25, stronger effect = lower value",0.896
same,normalized growth,"locus YPL209C, strain IPL1, stronger effect = lower value",0.968
same,normalized growth,"locus YPL256C, strain CLN2, stronger effect = lower value",0.918
same,normalized growth,"locus YPR025C, strain CCL1, stronger effect = lower value",0.953
same,normalized growth,"locus YPR106W, strain ISR1, stronger effect = lower value",0.969
same,normalized growth,"locus YPR111W, strain DBF20, stronger effect = lower value",0.967
same,normalized growth,"strain NNK1, stronger effect = lower value",0.973
same,normalized growth,"strain TSCII, stronger effect = lower value",0.959
